# Screens from PubChem.
# Hits are enriched below; roughly 2.6% of the tested compounds scored in any of these assays.
# A3A deaminase: APOBEC3A ssDNA deaminase inhibitors, primary screen, selectivity assay for APOBEC3G inhibitor project, biochemical, FAM/TAMRA oligo cleavage fluorescence; actives 0.41% (n = 330,000); inhibition, % at 20 µM; recombinant A3A, FAM/TAMRA ssDNA deamination fluorescence;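 active = at least 40% inhibition at 20 µM here, with at most 30% in a related deaminase screen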;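 also: plate controls were A3A with DMSO for no effect and wells lacking A3A enzyme for full effect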
# Target sequence (P31941 whole entry, looked up): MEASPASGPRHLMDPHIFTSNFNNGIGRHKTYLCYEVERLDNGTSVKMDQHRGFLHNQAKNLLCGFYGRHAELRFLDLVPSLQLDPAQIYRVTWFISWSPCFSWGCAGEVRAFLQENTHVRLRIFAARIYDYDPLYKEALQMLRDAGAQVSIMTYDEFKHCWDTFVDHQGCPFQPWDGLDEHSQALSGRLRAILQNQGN
# A3G deaminase: APOBEC3G DNA deaminase inhibitors, primary screen, biochemical, fluorescence, single-stranded DNA substrate, uHTS. AID 493012, 2011. DNA dC->dU-editing enzyme APOBEC-3G (Homo sapiens), Q9HC16. inhibition, % at 20 µM. recombinant A3G, ssDNA deamination FAM/TAMRA fluorescence. actives 0.28% (n = 330,000);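 active = inhibition of at least 40% at 20 µM, with no more than 30% in the related APOBEC3A deaminase screen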;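 also: plate controls were DMSO wells with A3G for no effect and wells lacking A3G enzyme for full effect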
# eIF4H inh: human eIF4H binding inhibitors, primary screen, translation initiation inhibitor project, biochemical, uHTS, fluorescence polarization. Eukaryotic translation initiation factor 4H (Homo sapiens), Q15056. actives 0.94% (n = 290,000). inhibition, % at 35 µM. eIF4H fluorescence polarization binding assay;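 also: calls also rest on retests at 20 µM and on dose response follow-up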
# PABP FP inh: PABP poly(A) RNA binding inhibitors, primary screen, biochemical, fluorescence polarization, uHTS; Polyadenylate-binding protein 1 (Homo sapiens), P11940; calls only at 35 µM; actives 1% (n = 290,000); AID 2014, 2009;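 also: calls also rest on retests at 20 µM and on dose response follow-up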
# MLLE-PAM2 inh: inhibitors of PABP1 MLLE–PAM2 peptide binding, primary screen, biochemical, fluorescence polarization, FITC-PAM2, GST-MLLE; Polyadenylate-binding protein 1 (Homo sapiens), P11940; inhibition, % at 20 µM; actives 0.36% (n = 360,000); in the data active = inhibition above about 35%, passing the limit was not always enough;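 also: plate controls were DMSO wells with GST-MLLE for no effect and wells lacking GST-MLLE protein for full effect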
# PHOSPHO1 block: PubChem AID 1565; Phosphoethanolamine/phosphocholine phosphatase (Homo sapiens), Q8TCT1; recombinant PHOSPHO1, absorbance phosphatase assay; inhibition, % at 13.3 µM; actives 1.1% (n = 290,000); in the data active = inhibition above about 60%
# Target sequence (Q8TCT1 whole entry, looked up): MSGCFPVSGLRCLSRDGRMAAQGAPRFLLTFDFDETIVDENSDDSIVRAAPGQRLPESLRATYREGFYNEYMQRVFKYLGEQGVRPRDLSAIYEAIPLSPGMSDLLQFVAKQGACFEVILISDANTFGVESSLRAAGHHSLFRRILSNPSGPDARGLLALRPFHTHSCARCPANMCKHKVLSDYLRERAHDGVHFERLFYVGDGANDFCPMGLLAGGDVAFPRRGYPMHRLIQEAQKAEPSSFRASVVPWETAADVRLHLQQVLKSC
# * hit, by the source's call; i = inactive; ? = inconclusive; / = not tested or not shown; + = active, no number. Unless noted, no rule for the calls is given here.
SMILES,A3A deaminase,A3G deaminase,eIF4H inh,PABP FP inh,MLLE-PAM2 inh,PHOSPHO1 block
C/C(=N/NC(=O)c1cnccn1)c1cccs1,4,0,2,i,-11,5
O=C(CSc1ncn[nH]1)N1N=C2/C(=C/c3ccco3)CCCC2C1c1ccco1 (stereo unspecified),2,-6,-1,i,-7,87*
Cc1cc[n+](-c2[nH]c(=O)sc2/C=N/N=C(\[O-])c2ccncc2)cc1,70,81,100*,+,41*,49
COC(=O)c1ccc(C(=O)OC)c(NC(=O)CSc2cccc[n+]2[O-])c1,3,1,-10,i,35,87*
CCCCCCC(=O)Nc1nc(C)c(-c2csc(Nc3ccccc3OC)n2)s1,-3,-9,2,i,0,79*
Cc1nn(CCc2n[nH]c(=S)n2C)c(C)c1Br,-5,18,14,i,10,85*
CN(C)C(=O)c1ccc(NC(=O)COc2cccc(Oc3ccccc3)c2)cc1,2,-9,23,+,-2,24
O=C(CNCCc1ccc(Cl)cc1Cl)NCc1ccco1,-1,-5,1,i,-1,63*
Cc1ccc(-c2nc(SC(C)C(=O)NC3CC3)n[nH]2)cc1 (stereo unspecified),/,/,/,/,-1,/
COc1ccc(-c2cnnc(N/N=C/c3c(C)nn(-c4ccccc4)c3Cl)n2)cc1,/,/,-1,i,12,-10
COc1ccccc1N1CCN(S(=O)(=O)c2cc(Br)cnc2N)CC1,-2,-5,/,/,1,64*
Oc1ccccc1/C=C/c1noc(-c2ccccc2O)n1,2,-6,3,+,12,21
COc1cc(NC(=O)CSc2nc(=O)n(CCN3CCOCC3)c3c2CCC3)cc(OC)c1,-3,-11,/,/,-3,/
COc1ccccc1/C=C/C=N/n1c(-c2ccco2)n[nH]c1=S,-5,16,5,i,-11,85*
CCn1c(COc2ccc(Cl)cc2)nnc1SCc1nc2ccccc2[nH]1,-6,-8,-4,i,-108,91*
COC(=O)c1ccc(-c2noc(CN(C)CC3CCCCO3)n2)cc1 (stereo unspecified),-5,-6,-6,i,11,10
C=CCNc1sc(C(=O)c2ccc(C)cc2)c(N)c1C#N,-5,-7,4,i,-1,96*
CC(C)CNC(=O)c1ccc(NC(=O)c2ccccc2[N+](=O)[O-])cc1,2,-4,-3,i,0,1
O=C(Cc1cccs1)NNC(=O)c1ccc(F)cc1,-5,-5,?,+,-9,-7
Cc1c(C#N)c(NC(=O)CCl)n(Cc2cccs2)c1C,0,-4,74*,+,6,-106
COc1ccccc1OCc1nnc(SCC(=O)NCc2ccco2)n1Cc1ccco1,11,0,45,i,-83,65*
S=c1[nH]nc(COc2ccccc2)n1/N=C/c1ccccc1Cl,-1,13,-2,i,-61,-42
COc1cccc(/C=N/n2c(COc3ccccc3)n[nH]c2=S)c1,0,8,6,i,-63,28
COC(=O)c1ccc2c(=O)n(CCN3CCOCC3)c(SCC(=O)Nc3ccccc3Cl)nc2c1,-1,-6,1,i,37,38
COc1ccc(S(=O)(=O)Cc2ccc(C(=O)O)o2)cc1,-1,-8,-15,i,5,20
SMILES,A3A deaminase,A3G deaminase,eIF4H inh,PABP FP inh,MLLE-PAM2 inh,PHOSPHO1 block
CCC[C@H]1CC(=O)C=C(c2ccc(OC)cc2)ON1C(=O)OC(C)(C)C,/,/,/,/,2,/
COc1ccc(OC)c(S(=O)(=O)N2CCN(c3ccccc3OC)CC2)c1,2,-3,1,i,16,30
CCOC(=O)C1=NOC(CNC(=O)c2ccccc2Cl)C1 (stereo unspecified),-3,-4,3,i,-1,11
CCCCNC(=O)c1onc(CSc2ccc(OC)cc2)c1C(=O)O,1,-8,-3,i,9,98*
CCCCCC#CCC#CCC#CCC#CCCCC(=O)O,98,90,85*,i,/,79*
CC12CC3(C)CC(C)(C1)CC(C(=O)NC(=S)NC(C)(C)C)(C2)C3,-2,-2,-1,i,43*,-15
Cc1nc(SCC(=O)N(CC(C)C)C2CCS(=O)(=O)C2)c2c(C)c(C)sc2n1 (stereo unspecified),-4,-11,/,/,4,/
CSCC[C@H](NC(=O)C1CCN(S(=O)(=O)c2ccc(C)cc2C)CC1)c1nc2ccccc2[nH]1,-3,-7,/,/,-8,/
O=C(NNC(=O)c1nc2ccccc2[nH]1)OCc1ccccc1,-1,0,/,/,-2,/
CC1CCN(S(=O)(=O)c2ccc(C(=O)Nc3nnc(-c4ccccn4)o3)cc2)CC1,-1,-2,3,i,-1,71*
O=C(CC1SC(N2CCOCC2)=NC1=O)Nc1ccccc1Cl (stereo unspecified),0,0,/,/,9,/
CC(=O)C(Sc1ccc2nnc(-c3ccc(C)cc3)n2n1)C(C)=O,-11,-10,-9,i,15,-2
CC(OC(=O)c1ccc(NC(=O)CC#N)cc1)C(=O)Nc1nc(-c2ccccc2)cs1 (stereo unspecified),-2,-9,/,/,-8,/
Cc1cc(C(=O)CSc2nc3ccc(Cl)cc3[nH]2)c(C)n1C,3,1,23,i,-50,86*
COc1ccc(C2=CC3=C(Br)C(=O)C(C)(O)C(=O)C3=CO2)cc1 (stereo unspecified),6,-2,43,+,-3,0
Cc1cccc(NC(=O)CN2CCN(C(=O)c3ccc(OCc4cn5ccccc5n4)cc3)CC2)c1C,1,1,/,/,-2,/
CCN(CC)c1ccc2cc(C(=O)Nc3ccc(-n4cnnn4)c(OC)c3)c(=O)oc2c1,/,/,76*,+,/,6
CC(C)Oc1ccc(C(=O)NC2=NCCS2)cc1,0,5,-3,i,40*,9
CC1CCC/C(=C\Nc2ccc3c(c2)OCO3)C1=O (stereo unspecified),8,4,23,i,-61,81*
Cc1ccccc1NC(=S)NNc1ncc(C(F)(F)F)cc1Cl,3,3,-6,i,9,40
O=C(CSc1nc2ccccc2o1)c1ccccc1,-3,-8,3,i,-13,-32
